Laboratory results taken from PubChem BioAssay.

Test system: not listed separately
Assay: mitochondrial membrane potential change in A549 cells, profiling panel, cell-based, JC-1 fluorescence, basal, 24 h, 100 nL (AID 1138);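 note: A549 lung adenocarcinoma cells under basal conditions with no added stimulus; test concentration not given here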
Details: higher = more signal

| Structure (SMILES) | z-score |
| --- | --- |
| COCCCNC(=O)[C@@]1(CCC(=O)OC(C)(C)C)N=C(c2ccc(OCCCO)cc2)O[C@H]1c1ccccc1N=[N+]=[N-] | 2.07 |
| COc1cc2c(cc1O)C(c1ccc(CN3CCCC3)cc1)N(Cc1cc3c(cc1Br)OCO3)CC2 (centres undefined) | 1.11 |
| CCCC[C@@H](O)C1=C(COC)C[C@H]2C(=O)N(C)C(=O)[C@H]2[C@H]1CO | -0.278 |
| COC(=O)C(CC#Cc1ccc2c(c1)[C@]1(C(=O)N2)[C@H](c2ccc(O)cc2)N2[C@H](c3ccccc3)[C@H](c3ccccc3)OC(=O)[C@H]2[C@@H]1C(=O)NC[C@H](O)c1ccccc1)C(=O)OC | -0.97 |
| COC(=O)C1=CC(CCCO)=CC(c2ccc(CN3CCCC3)cc2)N(Cc2cccc(OC(F)(F)F)c2)C=C1C(=O)OC (centres undefined) | 2.87 |
| NC(=O)NCC#Cc1ccc2c(c1)[C@]1(C(=O)N2)[C@H](c2ccccc2OCCO)N2[C@H](c3ccccc3)[C@H](c3ccccc3)OC(=O)[C@H]2[C@@H]1C(=O)O | -0.545 |
| COC(=O)[C@@H]1N=C(c2ccc(OCCCO)cc2)O[C@@H]1c1ccccc1 | 0.135 |
| C=CCC(OC(C)=O)[C@@H]1[C@@H](N(Cc2cccc3ccccc23)C(=O)Cc2ccc(OC)cc2)c2cc(OCCCO)ccc2N1C(=O)c1ccc(-c2ccccc2)cc1 (some centres undefined) | 0.0256 |
| CC(C)[Si]1(C(C)C)OCc2cc(-c3ccc(-c4ccc(Cl)c(Cl)c4)o3)nc(-c3ccccc3)c21 | -0.447 |

Test system: Lefty1
Assay: Lefty1 binders on small-molecule microarrays, primary screen, biochemical, small-molecule microarray, 635/667 nm fluorescence (AID 1139)
Details: small-molecule microarray binding, fluorescence 635/667; higher = more signal

| Structure (SMILES) | composite z-score |
| --- | --- |
| C=CC[C@H](OC(=O)Nc1ccc(SC)cc1)c1ccc(O)c2ccccc12 | 1.08 |
| O=C1O[C@@H](c2ccccc2)[C@@H](c2ccccc2)N2[C@@H](c3ccc(OCCO)cc3)[C@]3(C(=O)Nc4ccc(C#CC5=CCCCC5)cc43)[C@@H](C(=O)NC[C@H](O)c3ccccc3)[C@H]12 | 1.25 |
| O=C1O[C@H](c2ccccc2)[C@H](c2ccccc2)N2[C@H]1[C@@H](C(=O)O)[C@]1(C(=O)Nc3ccc(C#CCCO)cc31)[C@H]2c1ccccc1OCCO | 0.404 |
| CC(C)c1ccc(NN2C(C(O)c3ccc(C#N)cc3)C=CC3C(=O)N(c4ccccc4)C(=O)C32)cc1 (centres undefined) | -0.278 |
| C[N+](C)(C)CCCC[C@@H]1NC(=O)[C@@H]2C[C@H](C(=O)NCCCCCCN)[C@H](c3cccc(OCCO)c3)N2C1=O | 1.16 |
| CC(C)[Si]1(C(C)C)OCc2cc(C3CC3)nc(-c3ccc(Oc4ccccc4)cc3)c21 | -0.365 |
| COCCOC(=O)N1C(=O)[C@@]2(c3cc(C#CC4(O)CCCCCC4)ccc31)[C@H](c1ccc(O)cc1)N1[C@H](c3ccccc3)[C@H](c3ccccc3)OC(=O)[C@H]1[C@@H]2C(=O)N1CCN(c2ncccn2)CC1 | 0.497 |
| COC(=O)c1c(CC[C@@H](CO)NC(=O)N[C@@H](C)Cn2cc(-c3ccccn3)nn2)oc(C(C)=O)c1C(=O)OC | 0.936 |
| CCOC(=O)[C@@H]1CCCCN1C(=O)C(=O)OC | 1.29 |
| CN(C)c1ccc(C(O)C2C=CC3C(=O)NC(=O)C3N2Nc2ccccn2)cc1 (centres undefined) | 0.783 |
| CC#CCO[Si](C#Cc1ccccc1)(C(C)C)C(C)C | -0.531 |
| CC(=O)N1CC2(CC2)CC1c1ccccc1 (centres undefined) | -0.46 |
| COCCOC(=O)N1C(=O)[C@@]2(c3cc(C#CCC(C(=O)OC)C(=O)OC)ccc31)[C@H](c1ccc(OCCO)cc1)N1[C@H](c3ccccc3)[C@H](c3ccccc3)OC(=O)[C@H]1[C@@H]2C(=O)N1CCc2cc(OC)c(OC)cc2C1 | 1.4 |
| C=CCC(OC(C)=O)[C@@H]1[C@@H](N(Cc2cccc3ccccc23)C(=O)Cc2ccc(F)cc2)c2cc(OCCCO)ccc2N1C(=O)c1ccc2ccccc2c1 (some centres undefined) | 0.117 |
| CN1C2C=C(CCCO)C(C3C(=O)N(C(N)=O)C(=O)C32)C1C1CC1 (centres undefined) | 0.145 |
| CCCN1C(=O)[C@]2(Cc3ccccc31)N=C(c1ccc(OCCCO)cc1)O[C@@H]2c1ccccc1 | 0.56 |
| NCCCCCNC(=O)[C@@H]1C[C@@H]2C(=O)N[C@@H](CCCCN)C(=O)N2[C@@H]1c1ccc(O)cc1 | 1.57 |
| Cc1ccc(C(C)CC(O)C2C=CC3C(=O)N(c4ccccc4)C(=O)C3N2Nc2ccccc2)o1 (centres undefined) | -0.0661 |

| Structure (SMILES) | composite z-score |
| --- | --- |
| CCCNC(=O)[C@@H]1c2ccccc2C(=O)N(Cc2ccc(OC(F)(F)F)cc2)[C@H]1c1ccc(CO)cc1 | -0.0534 |
| CC(C)C(CO)N1C(=O)[C@@H]2[C@H]3C(=O)OCC=C[C@H]3OC23C=CCN(c2ccc(Cl)cc2)C(=O)[C@@H]13 (some centres undefined) | -0.712 |
| CC(C)c1ccc(NN2C(C(O)c3ccc(F)cc3)C=CC3C(=O)N(c4ccccc4)C(=O)C32)cc1 (centres undefined) | 0.138 |
| OCCCC1=CC(c2ccc(CN3CCCC3)cc2)N(Cc2cc3c(cc2Br)OCO3)CC1 (centres undefined) | 0.695 |
| COc1cc2c(cc1O)C(c1cccs1)N(Cc1cc3c(cc1Br)OCO3)CC2 (centres undefined) | 0.556 |
| CCCNC(=O)[C@@]1(Sc2ccc(C)cc2)CC(=O)N(C2Cc3ccccc3C2)[C@@H]1c1ccc(CO)cc1I | 0.489 |
| CC(C)=C1C(=O)C(c2ccccc2)=C2CN3C(=O)N(CCc4ccccc4)C(=O)[C@]3(Cc3ccc(C(F)(F)F)cc3)[C@H]21 | -1.16 |
| COc1cccc(C)c1NC(=O)O[C@H]1[C@H](OC(=O)Nc2ccccc2-c2ccccc2)[C@H](OC(=O)Nc2ccccc2-c2ccccc2)[C@@H](OC)O[C@@H]1CO | 0.906 |
| COCCCNC(=O)[C@@]1(CCC(=O)OC(C)(C)C)N=C(c2ccc(OCCCO)cc2)O[C@H]1c1ccccc1N=[N+]=[N-] | -0.167 |
| COc1cc2c(cc1O)C(c1ccc(CN3CCCC3)cc1)N(Cc1cc3c(cc1Br)OCO3)CC2 (centres undefined) | -0.268 |
| CCCC[C@@H](O)C1=C(COC)C[C@H]2C(=O)N(C)C(=O)[C@H]2[C@H]1CO | 1.14 |
| COC(=O)C(CC#Cc1ccc2c(c1)[C@]1(C(=O)N2)[C@H](c2ccc(O)cc2)N2[C@H](c3ccccc3)[C@H](c3ccccc3)OC(=O)[C@H]2[C@@H]1C(=O)NC[C@H](O)c1ccccc1)C(=O)OC | 0.685 |
| COC(=O)C1=CC(CCCO)=CC(c2ccc(CN3CCCC3)cc2)N(Cc2cccc(OC(F)(F)F)c2)C=C1C(=O)OC (centres undefined) | 0.279 |
| NC(=O)NCC#Cc1ccc2c(c1)[C@]1(C(=O)N2)[C@H](c2ccccc2OCCO)N2[C@H](c3ccccc3)[C@H](c3ccccc3)OC(=O)[C@H]2[C@@H]1C(=O)O | 0.477 |
| COC(=O)[C@@H]1N=C(c2ccc(OCCCO)cc2)O[C@@H]1c1ccccc1 | -0.447 |
| C=CCC(OC(C)=O)[C@@H]1[C@@H](N(Cc2cccc3ccccc23)C(=O)Cc2ccc(OC)cc2)c2cc(OCCCO)ccc2N1C(=O)c1ccc(-c2ccccc2)cc1 (some centres undefined) | -0.47 |
| CC(C)[Si]1(C(C)C)OCc2cc(-c3ccc(-c4ccc(Cl)c(Cl)c4)o3)nc(-c3ccccc3)c21 | -0.21 |
